ELG1 repair inh – qHTS screen for small molecules that inhibit ELG1-dependent DNA repair in human embryonic kidney (HEK293T) cells expressing luciferase-tagged ELG1; HEK293T ELG1-luciferase reporter, luminescence, 16 h; DNA damage induced by 5-fluorouridine; Potency, µM (titrated, usually from 46.1 µM), for inactives: top-dose activity change, negative = inhibition, most hits filed as inhibitors; 330,000 tested, 2.3% active; AID 504467, 2011; note: % is set by controls: 0 for no effect and ±100 for the full control effect; nearly all actives have a fitted effect of over 55% in size
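HEK293T cells expressing luciferase-tagged ELG1 (2,000/well) received 5-Fluorouridine plus compound or DMSO for 16 hr at 37 °C. Luciferase was read by ONE-Glo luminescence after 30 min at room temperature.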
SMN2 splice up – qHTS Assay for Enhancers of SMN2 Splice Variant Expression; HEK293 SMN2-luciferase splicing reporter, luminescence, 30-36 h; 210,000 tested, 2.8% active; Potency, µM (series often up to 46.1 µM), for the others: at the top dose activity change, positive = activation, usual class: activators; note: % of control where 0% means no effect; nearly all actives have a fitted effect of over 55% in size
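qHTS luciferase splicing reporter: luminescence rises when SMN2 exon 7 is included in transfected HEK293 cells. Compound exposure lasted 30-36 h at 37C, with 4.5 mM final sodium butyrate as control, followed by a ONE-Glo read.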
NPC1 promoter act – qHTS Assay for NPC1 Promoter Activators; 320,000 tested, 2.4% active; Potency, µM (titrated, usually from 9.22 µM), for inactives: at the highest dose activation, actives largely listed as activators; AID 485313, 2010; Huh7 NPC1 promoter luciferase reporter, 24 h; note: % of control where 0% means no effect; nearly all actives have a fitted effect of over 60% in size
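Compounds in DMSO were transferred onto Huh7 NPC1-luciferase reporter cells pre-incubated 2 h; after 24 h at 37 °C, Amplite reagent was dispensed and luminescence recorded 10 min later.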
ELG1 genotox – qHTS screen for small molecules that induce genotoxicity in human embryonic kidney (HEK293T) cells expressing luciferase-tagged ELG1; HEK293T ELG1-luciferase reporter, luminescence, 16 h; Potency, µM (series often up to 46 µM), for the others: at the highest dose activity change, positive = activation, most hits filed as activators; 330,000 tested, 1.3% active; note: % of control where 0% means no effect; nearly all actives have a fitted effect of over 60% in size
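HEK293T cells expressing luciferase-tagged ELG1 were exposed to compound or DMSO vehicle for 16 hr at 37 °C and 5% CO2. Luciferase activity was then measured with ONE-Glo after 30 min at room temperature.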
Rab9 prom act – qHTS Assay for Rab9 Promoter Activators | Huh7 Rab9 promoter-luciferase reporter, luminescence, 24 h | Potency, µM (titrated, usually from 9.22 µM), for inactives: top-dose activation, negative = inhibition, most hits filed as activators | 320,000 tested, 2.8% active; note: % of control where 0% means no effect; nearly all actives have a fitted effect of over 60% in size
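Luminescence from Amplite-detected luciferase (10 minutes, ambient) reports Rab9 promoter activation. Before that, stable Rab9-luciferase Huh7 cells (1500/well, reduced-serum OP-MEM I plus 10% FBS) were exposed to compound for 24 hours at 37C.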
FLuc modulator – qHTS profiling assay for firefly luciferase inhibitor/activator using purifed enzyme and Km concentrations of substrates (counterscreen for miR-21 project); Potency, µM (series often up to 57.5 µM), without a hit: at the top dose activity change, negative = inhibition, usual class: inhibitors; Luciferin 4-monooxygenase (Photinus pyralis), P08659; 360,000 tested, 6.9% active; purified FLuc, Km substrates, luminescence inhibition; AID 588342, 2011;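 note: plate controls were vehicle for no effect and reference inhibitor for full effect; nearly all actives have a fitted effect of over 55% in size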
Target sequence (P08659 whole entry, looked up): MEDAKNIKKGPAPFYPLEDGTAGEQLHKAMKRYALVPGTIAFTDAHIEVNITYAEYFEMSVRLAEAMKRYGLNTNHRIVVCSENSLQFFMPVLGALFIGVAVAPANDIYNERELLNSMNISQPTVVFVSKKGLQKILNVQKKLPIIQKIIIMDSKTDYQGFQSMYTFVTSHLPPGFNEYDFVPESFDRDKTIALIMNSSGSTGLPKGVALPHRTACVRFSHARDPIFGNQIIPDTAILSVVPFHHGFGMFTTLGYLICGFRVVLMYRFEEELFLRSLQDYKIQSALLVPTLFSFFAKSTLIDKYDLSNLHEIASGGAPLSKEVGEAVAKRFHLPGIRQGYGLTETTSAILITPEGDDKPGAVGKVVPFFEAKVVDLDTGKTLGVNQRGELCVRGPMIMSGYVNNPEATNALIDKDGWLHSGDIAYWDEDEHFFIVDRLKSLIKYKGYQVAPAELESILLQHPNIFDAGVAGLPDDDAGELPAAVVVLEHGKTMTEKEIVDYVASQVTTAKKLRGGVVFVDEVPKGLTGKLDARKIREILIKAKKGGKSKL
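Purified P. pyralis luciferase (10nM final) with 10uM D-luciferin and 10uM ATP (Km levels) in 50mM Tris acetate pH 7.5, 10mM Mg acetate, 0.01% Tween-20, 0.05% BSA; qHTS 6-point titration, ~60 µM downward; luminescence read.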
* marks the source's active call; other numbers are inactive results; [ ] = dose if it differs, or a comment. An excerpt weighted towards active compounds, which were near 9.3% of everything screened. Calls come from the whole dose curve; as a rule, active = well fitted curve in the direction sought with a large enough effect; inconclusive = small, poorly fitted or top-dose-only effect, or another doubt; inactive = no such curve, though single readings can be large; an effect the other way counts as inactive or inconclusive. Potency is the fitted concentration of half-maximal effect.

How did COc1cc(/C=C(/C#N)c2nc3ccccc3[nH]2)ccc1Oc1ncccc1[N+](=O)[O-] do in these assays?
ELG1 repair inh: inconclusive; SMN2 splice up: 1.6%; NPC1 promoter act: 1.4%; ELG1 genotox: 14.8%; Rab9 prom act: 6.6%; FLuc modulator: -15.9%

How did O=C(CSc1nccn1-c1ncc(C(F)(F)F)cc1Cl)c1ccc(Br)cc1 do in these assays?
ELG1 repair inh: inconclusive; SMN2 splice up: -34.4%; NPC1 promoter act: 3.55µM*; ELG1 genotox: inconclusive; Rab9 prom act: 1.58µM*; FLuc modulator: -18.2%

How did CCC(=O)Nc1ccc(-c2ccc(N3CCC(C)CC3)nn2)cc1 do in these assays?
ELG1 repair inh: inconclusive; NPC1 promoter act: 2.82µM*; ELG1 genotox: inconclusive; Rab9 prom act: 1.41µM*; FLuc modulator: 9.53µM*

How did COc1ccc2c(c1)C(=O)[C@H](OC(=O)NCCc1ccc(OC)c(OC)c1)[C@@H](c1ccc(OC)c(Br)c1)O2 do in these assays?
SMN2 splice up: 14.6%

What do the screens show for `CCOC(=O)c1cnc(-n2nc(C)cc2C)nc1NNc1nc(-c2ccccc2)cc(-c2ccccc2)n1`?
ELG1 repair inh: 5.17µM*; SMN2 splice up: -89.9%; NPC1 promoter act: -16.7%; ELG1 genotox: -5.8%; Rab9 prom act: -16.3%; FLuc modulator: 0.7%

Results for CCOc1ccc(C(=O)CSc2nnc3ccccn23)cc1 ?
ELG1 repair inh: inconclusive; SMN2 splice up: -1.8%; NPC1 promoter act: 2µM*; ELG1 genotox: 20.6µM*; Rab9 prom act: 1.12µM*; FLuc modulator: 3.01µM*

Results for COc1ccc(C(=O)/C=C2/c3ccccc3CC(C)(C)N2C)cc1 ?
ELG1 repair inh: 20.1%; SMN2 splice up: -14.5%; NPC1 promoter act: -34.5%; ELG1 genotox: 9.3%; Rab9 prom act: -13.9%; FLuc modulator: 5.36µM*

How did N#Cc1ccsc1NC(=O)COC(=O)c1ccc(NC(N)=O)cc1 do in these assays?
ELG1 repair inh: inconclusive; SMN2 splice up: 12.6µM*; NPC1 promoter act: 1.12µM*; ELG1 genotox: 20.6µM*; Rab9 prom act: inconclusive; FLuc modulator: 5.36µM*

What do the screens show for `N#CCSc1nnc(COc2cccc3ccccc23)n1-c1ccccc1`?
ELG1 repair inh: 20.6µM*; SMN2 splice up: -55.2%; NPC1 promoter act: -1.0%; ELG1 genotox: -10.1%; Rab9 prom act: -5.6%; FLuc modulator: 3.7%

Results for COc1ccc(C(=O)N2CCN(S(=O)(=O)c3ccc(C)cc3C)CC2)cc1OC ?
ELG1 repair inh: inconclusive; SMN2 splice up: -12.1%; NPC1 promoter act: -0.2%; ELG1 genotox: 0.7%; Rab9 prom act: -2.2%; FLuc modulator: -1.9%

What do the screens show for `COc1ccc(N2CC(C(=O)N3CCC(c4nc5ccccc5[nH]4)CC3)CC2=O)cc1` (configuration not stated)?
ELG1 repair inh: 12.8%; NPC1 promoter act: 0.5%; ELG1 genotox: 2.6%; Rab9 prom act: 0.6%; FLuc modulator: 4.7%

What do the screens show for `CC(C)CN(C)C(=O)CCc1nnc(Cc2cccc(C(F)(F)F)c2)o1`?
ELG1 repair inh: inconclusive; NPC1 promoter act: inconclusive; ELG1 genotox: inconclusive; Rab9 prom act: 2.82µM*; FLuc modulator: 23.9µM*

How did O=C(Cn1cc(SCc2ccc(Br)cc2)c2ccccc21)N1CCCCC1 do in these assays?
FLuc modulator: -4.5%

What do the screens show for `CCc1ccc(S(=O)(=O)Nc2cccc(-c3ccc(N4CCCCC4)nn3)c2)s1`?
FLuc modulator: 2.69µM*

How did CCN(C(=O)CCN1C(=O)/C(=C/c2ccccc2)SC1=S)C1CCS(=O)(=O)C1 (configuration not stated) do in these assays?
ELG1 repair inh: -14.7%; NPC1 promoter act: -18.4%; ELG1 genotox: -7.8%; Rab9 prom act: -21.8%; FLuc modulator: 23.9µM*

What do the screens show for `CCOc1ccc(-c2nc(SCC(=O)NC3CCCC3)c(-c3ccccc3)[nH]2)cc1OC`?
SMN2 splice up: -84.6%; FLuc modulator: 23.9µM*

How did CC(C)(C)C(=O)NC(=S)Nc1ccccn1 do in these assays?
ELG1 repair inh: inconclusive; SMN2 splice up: 16.2%; NPC1 promoter act: -1.2%; ELG1 genotox: 5.7%; Rab9 prom act: -2.0%; FLuc modulator: -4.3%

How did COc1ccc(/C(C)=N/NC(=O)c2ccccc2OCc2ccccc2)c(OC)c1 do in these assays?
ELG1 repair inh: inconclusive; SMN2 splice up: 12.6µM*; NPC1 promoter act: inconclusive; ELG1 genotox: inconclusive; Rab9 prom act: inconclusive; FLuc modulator: 19µM*

How did Cc1ccc(-n2ncc3c(N(C)C)ncnc32)cc1Cl do in these assays?
FLuc modulator: 0.757µM*

Results for CC(OC(=O)Cc1c[nH]c2ccccc12)C(=O)Nc1ccccc1[N+](=O)[O-] (configuration not stated) ?
ELG1 repair inh: 12.7%; NPC1 promoter act: -4.0%; ELG1 genotox: 0.0%; Rab9 prom act: -1.5%; FLuc modulator: 4.4%

What do the screens show for `O=C(CN1CC[n+]2c(-c3cccs3)csc21)c1ccc(Br)cc1`?
ELG1 repair inh: inconclusive; SMN2 splice up: -15.2%; NPC1 promoter act: -1.8%; ELG1 genotox: -14.0%; Rab9 prom act: -3.0%; FLuc modulator: -1.0%

How did COC(=O)CN1C(=O)[C@H]2[C@@H](/C=C/c3ccccc3)N3C(=O)CN(Cc4ccccc4)C(=O)[C@@]3(C)[C@H]2C1=O do in these assays?
ELG1 repair inh: -16.2%; NPC1 promoter act: -4.3%; ELG1 genotox: 6.4%; Rab9 prom act: -2.9%; FLuc modulator: -0.3%

What do the screens show for `Cc1ccc(NC(=O)CCCOc2ccccc2)cc1S(=O)(=O)N1CCOCC1`?
ELG1 repair inh: inconclusive; NPC1 promoter act: 0.4%; ELG1 genotox: -3.3%; Rab9 prom act: -0.7%

How did Cc1cc(C)nc(SCC(=O)c2ccc(F)cc2)n1 do in these assays?
ELG1 repair inh: 20.7%; NPC1 promoter act: 9.1%; ELG1 genotox: 7.8%; Rab9 prom act: 20.8%; FLuc modulator: -13.1%

What do the screens show for `COc1cc(C(=O)CSc2nccn2C)cc(OC)c1OC`?
ELG1 repair inh: 0.0%; NPC1 promoter act: -0.4%; ELG1 genotox: 11.0%; Rab9 prom act: 7.8%; FLuc modulator: -1.1%

What do the screens show for `COC(=O)N1CCC2(CCN(C(=O)Nc3cccc(F)c3)CC2)CC1`?
SMN2 splice up: -8.3%

Screening results deposited in PubChem BioAssay by National Center for Advancing Translational Sciences (NCATS).
